Source: PubChem BioAssay
Values joined by “and” are separate entries in the source; they are usually repeats but may differ in a detail not shown here. Equal entries are not always repeated. Active and inactive are the calls of the source. Cut-off read from the data, not from the text of the source, unless noted: active = parasite load remaining mostly below about 12% (no sharp cut-off); inactive = mostly above about 10%.

Columns and labels:
[1] = liver-stage malaria parasite growth inhibition, primary screen, cell-based, HepG2, luciferase luminescence, HepG2 viability (AID 624349);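 note: 100% = mean of DMSO negative control wells on the same plate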; conditions: P. berghei liver stage in HepG2, luciferase luminescence, concentration not given here; parasite load remaining: stronger effect = lower value; viability: measured here: HepG2 viability without parasites
[2] = stimulators of nuclear beta-catenin in C2C12, primary screen, imaging, WNT3A-conditioned medium, mouse C2C12, NPC library (AID 1117326; in the data active = nuclear beta-catenin stimulation mostly above about 4.2%, no sharp cut-off; inactive = mostly below about 10%; note: reference of the scale not given here); conditions: stronger effect = higher value
[3] = stimulators of insulin release from INS-1E, primary screen, cell-based, 5 mM glucose, NPC library (AID 1117329;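 active = compound raises insulin release from rat beta cells at 5 mM glucose, no numeric limit stated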; note: reference of the scale not given here); conditions: rat INS-1E insulin secretion, at 10 µM, stronger effect = higher value
[4] = growth inhibition of GSK3B-pretreated HCT116 cells – cell-based, CellTiter-Glo, 0.2 to 20 µM (AID 1117336;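 active = compounds lowering colon cancer cell viability after pretreatment blocking the GSK3B kinase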); conditions: HCT116 viability after GSK3B inhibitor, at 20 µM, stronger effect = higher value
[5] = inhibition of endothelial tube formation, primary screen, imaging, VEGF stimulated, CD31 staining, tube area, NPC library (AID 1117340;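 active = compound that reduces growth-factor-driven endothelial tube area in a mixed cell culture, no cutoff stated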); conditions: VEGF-stimulated ADSC/ECFC co-culture, at 10 µM, stronger effect = higher value
[6] = glucagon-like peptide 1 release enhancers, primary assay, NCI-H716 cell line, NPC library (AID 1117341;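 active = compound raises GLP1 secretion from the human gut endocrine cells, with no numeric limit stated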; note: reference of the scale not given here); conditions: NCI-H716 cells, at 10 µM, stronger effect = higher value
[7] = HCT116 colon cancer cell growth inhibition, primary screen, CellTiter-Glo luminescence, NPC library (AID 1117342;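 active = compounds that lower survival of HCT116 colon cancer cells in the luminescence readout, no numeric limit stated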); conditions: at 20 µM (top of the series)
[8] = CellTiter-Glo luminescent readout of SW480 viability loss, NPC library primary (AID 1117343;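 active = compounds that lower viability of the colon cancer cells in the luminescence readout, with no numeric limit stated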); conditions: CellTiter-Glo luminescence; at 20 µM (top of the series)
[9] = decreased DLD-1 cellular survival, CellTiter-Glo luminescent readout, NPC compound collection, primary HTS (AID 1117346;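 active = compounds that lower survival of DLD-1 colon cancer cells in the luminescence readout, no cutoff given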); conditions: DLD-1 viability, CellTiter-Glo luminescence; at 20 µM (top of the series)
[10] = molecular target: 6-phosphogluconate dehydrogenase, decarboxylating (Homo sapiens) (UniProt P52209); assay: 6PGD enzyme inhibitors, primary screen, biochemical, human, recombinant enzyme, NADPH absorbance (AID 1159550;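 active = at least 20% inhibition of 6-phosphogluconate dehydrogenase activity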); conditions: recombinant 6PGD, NADPH absorbance 341 nm; at 10 µM; stronger effect = higher value
Sequence of 6-phosphogluconate dehydrogenase, decarboxylating (Homo sapiens) (P52209 whole entry, looked up): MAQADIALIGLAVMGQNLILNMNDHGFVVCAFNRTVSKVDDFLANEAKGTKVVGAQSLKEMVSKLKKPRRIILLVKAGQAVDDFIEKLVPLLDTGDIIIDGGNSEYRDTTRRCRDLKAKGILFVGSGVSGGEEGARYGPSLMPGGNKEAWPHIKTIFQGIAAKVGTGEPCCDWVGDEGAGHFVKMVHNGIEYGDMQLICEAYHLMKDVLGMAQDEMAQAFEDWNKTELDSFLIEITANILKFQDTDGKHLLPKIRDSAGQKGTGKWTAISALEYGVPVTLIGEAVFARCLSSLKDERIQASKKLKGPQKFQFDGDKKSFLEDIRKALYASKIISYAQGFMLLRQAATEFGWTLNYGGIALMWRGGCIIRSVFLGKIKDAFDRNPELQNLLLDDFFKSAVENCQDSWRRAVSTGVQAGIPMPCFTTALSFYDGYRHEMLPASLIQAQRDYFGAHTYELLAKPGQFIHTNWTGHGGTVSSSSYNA

| SMILES | parasite load remaining [1] | viability [1] | nuclear beta-catenin stimulation ([2]; at 10 µM) | nuclear beta-catenin stimulation ([2]; stimulation, at 2 µM) [%] | insulin secretion stimulation [3] | viability decrease [4] | tube area decrease [5] | GLP1 secretion stimulation [6] | inhibition of viability [7] | viability decrease (inhibition) [8] | viability decrease (inhibition) [9] | inhibition [10] |
| --- | --- | --- | --- | --- | --- | --- | --- | --- | --- | --- | --- | --- |
| Cc1c(C(N)=O)cc([N+](=O)[O-])cc1[N+](=O)[O-] | 143% (inactive) | 90.9% | -0.3% (inactive) | -0.9 | -3.2% (inactive) | 13.7% (inactive) | -5.4% (inactive) | 2.8% (inactive) | -20% (inactive) | 34% (inactive) | 19.3% (inactive) | -17.5% (inactive) |
| CC(C)(C)CC(C)(C)c1ccc(O)c(Cc2ccc(Cl)cc2Cl)c1 | 157% (inactive) | 83.5% | 0.1% (inactive) | 6.3 | 4.4% (active) | 99.3% (active) | 108% (active) | 117% (active) | 100% (active) | 120% (active) | 102% (active) | -15.2% (inactive) |
| CCC(Cc1c(I)cc(I)c(N)c1I)C(=O)O (stereo not drawn) | 85.1% (inactive) and 170% (inactive) and 66.3% (inactive) | 78.9% and 86.3% and 103% | 1.2% (inactive) | -1.1 | 0.8% (inactive) | -70.8% (inactive) | 4% (inactive) | 1.8% (inactive) | 7.7% (inactive) | 18.6% (inactive) | -5.3% (inactive) | -0.317% (inactive) |
| Cc1cc(C)cc(OCC2CNC(=O)O2)c1 (stereo not drawn) | 135% (inactive) and 58.1% (inactive) | 90% and 111% | -0.1% (inactive) | 0.2 | -0.5% (inactive) | 4.3% (inactive) | 12.5% (inactive) | -1.5% (inactive) | 3.1% (inactive) | 13.1% (inactive) | 6% (inactive) | 3.16% (inactive) |
| O=C(O)c1ccccc1O | 90.3% (inactive) and 39.7% (inactive) | 79.5% and 93.6% | 0.5% (inactive) | -0.8 | -0.3% (inactive) | 7.5% (inactive) | 5.9% (inactive) | 6% (inactive) | 10.8% (inactive) | -3.3% (inactive) | -1.7% (inactive) | 1.06% (inactive) |
| CN(C)CCOC(=O)C(c1ccccc1)C1(O)CCCC1 (stereo not drawn) | 73.9% (inactive) and 104% (inactive) and 58% (inactive) | 70.9% and 70% and 90.8% | 0.3% (inactive) | 1.3 | 0.2% (inactive) | -18% (inactive) | -3.4% (inactive) | -3.8% (inactive) | 50.1% (active) | 20.7% (inactive) | 31.8% (inactive) | -0.0978% (inactive) |
| CN1C(C)(C)CCCC1(C)C | 91.5% (inactive) and 53.1% (inactive) | 99.3% and 92.2% | 1.1% (inactive) | 0.5 | 0.8% (inactive) | 23.2% (inactive) | 2.5% (inactive) | -2.3% (inactive) | -1.5% (inactive) | -25.5% (inactive) | -10.7% (inactive) | 2.01% (inactive) |
| OCc1ccccc1O | 91.8% (inactive) and 36.5% (inactive) | 78.7% and 97.3% | 0.4% (inactive) | 1.3 | -0.1% (inactive) | -7.2% (inactive) | 19.2% (inactive) | -0.3% (inactive) | -6.03% (inactive) | -5.8% (inactive) | -17.8% (inactive) | -10.9% (inactive) |
| Nc1cc(-c2ccncc2)c[nH]c1=O | 103% (inactive) | 98.5% | 0.5% (inactive) | 1.7 | 0.4% (inactive) | -33.1% (inactive) | -25.6% (inactive) | 0% (inactive) | -3.67% (inactive) | 15% (inactive) | -7.5% (inactive) | -7.06% (inactive) |
| CC(Cc1cccc(C(F)(F)F)c1)NCCOC(=O)c1ccccc1 (stereo not drawn) | 112% (inactive) and 111% (inactive) and 72.4% (inactive) | 102% and 77% and 73.5% | 2.3% (inactive) | 3.6 | 3% (inactive) | -38.7% (inactive) | 0.6% (inactive) | 2.6% (inactive) | 18.1% (inactive) | 51.4% (active) | 28.7% (inactive) | 16.1% (inactive) |
| CCn1cc(C(=O)O)c(=O)c2cc(F)c(N3CCNCC3)nc21 | 165% (inactive) and 68.7% (inactive) and 19.5% (inactive) |  | -0.6% (inactive) | 0.6 | -0.1% (inactive) | 5.9% (inactive) | 2.1% (inactive) | -2.8% (inactive) | -6.97% (inactive) | -275% (inactive) | -18.4% (inactive) | -18.3% (inactive) |
| Cc1c(NC(=O)c2cccnc2)c(=O)n(-c2ccccc2)n1C | 43.9% (inactive) and 167% (inactive) and 109% (inactive) | 47% and 88.9% and 92.6% | -1.7% (inactive) | 1.7 | -1% (inactive) | -14.1% (inactive) | 7.1% (inactive) | -0.1% (inactive) | -4.77% (inactive) | 18.1% (inactive) | -19.7% (inactive) | -15.8% (inactive) |
